Results published in PubChem BioAssay (NCATS).
Records with an inconclusive call do not appear. A call without a number means that no potency is given here. Calls of active or inactive are those of the source. Calls follow the shape of the dose curve; as a rule, active = well fitted curve in the direction sought with a large enough effect; inconclusive = small, poorly fitted or top-dose-only effect, or another doubt; inactive = no such curve, though single readings can be large; an effect the other way counts as inactive or inconclusive.

How the values were obtained:
[1] = biological target: Aldehyde dehydrogenase, mitochondrial (Homo sapiens) (UniProt P05091); assay: qHTS for Inhibitors of the Aldehyde Dehydrogenase Family (ALDH2) Primary screen (AID 2061308); also: nearly all actives have a fitted effect of over 55% in size
[2] = biological target: Retinaldehyde dehydrogenase 3 (Homo sapiens) (UniProt P47895); assay: qHTS for Inhibitors of the Aldehyde Dehydrogenase Family (ALDH1A3) Primary screen (AID 2061315)

SMILES | Potency [1] | Potency [2]
CC(=O)Nc1ccc(Cl)cc1C(=O)c1ccc[nH]1 | inactive | inactive
O=C(Nc1ccc(-c2nc3ccccc3[nH]2)cc1)c1ccc(Cl)c(Cl)c1 | inactive | inactive
COc1cccc(NC(=S)N2CCN(c3ccccc3C(F)(F)F)CC2)n1 | inactive | inactive
COc1cc(-c2nc(Nc3ccc(F)c(F)c3)c3ccccc3n2)cc(OC)n1 | inactive | inactive
N#Cc1no[n+]([O-])c1-c1ccccc1 | inactive | inactive
COc1ccc([S+](=O)([O-])N2CCN([S+](=O)([O-])c3ccc4c(c3)OCCO4)CC2)c(OC)c1 | inactive | inactive
COc1ccc(-c2ccc(=O)n(CC(=O)NCCc3ccccc3)n2)cc1OC | inactive | inactive
Cn1cc(C[C@H](C(=O)O)N2C(=O)c3ccc(C(=O)O)cc3C2=O)c2ccccc21 | inactive | inactive
COc1ccc(-c2csc3ncnc(Sc4nnnn4C)c23)cc1 | inactive | inactive
O=C(OCC#CCSc1nnc(-c2ccccc2)o1)c1ccc(F)cc1 | inactive | inactive
Cc1cc(C)n2ncc(C(=O)Nc3ccc4c(c3)OCCO4)c2n1 | inactive | inactive
COc1ccc2nc(-c3cccc(F)c3)sc2c1 | inactive | inactive
Cc1cc2c(s1)c1cnn(Cc3cc(F)c(Cl)cc3Cl)c(=O)c1n2C | inactive | inactive
COc1ccc2c(=O)n3nc(Nc4cccc(N5CCN(C)CC5)c4)sc3nc2c1 | inactive | inactive
Cc1csc(CNc2ncnc3ccc(-c4ccc5c(c4)OCO5)cc23)n1 | inactive | inactive
CSc1ccccc1-c1ccc(Nc2nc(-c3ccncc3)nc3ccccc23)cc1F | inactive | inactive
FC(F)(F)c1ccccc1-c1nc(NCc2ccc(-c3ccncc3)cc2)c2ccccc2n1 | inactive | inactive
Cn1nnnc1Sc1ncnc2scc(-c3cccc(C(F)(F)F)c3)c12 | inactive | inactive
Cc1ccc(OCCn2c(CCNC(=O)/C=C/c3ccccc3)nc3ccccc32)cc1 | inactive | inactive
Cc1cc(C)nc(NC(=S)N2CCN(c3ccc(Cl)c(Cl)c3Cl)CC2)c1 | inactive | inactive
Cc1ccc(-n2c(=O)ccc(=O)n2CC(=O)N(C)C(C)c2ccco2)cc1 (centres undefined) | inactive | inactive

SMILES | Potency [1] | Potency [2]
CCOC(=O)c1ccc(-c2ccc3ncnc(N(C)Cc4sccc4C)c3c2)o1 | inactive | inactive
CC(Cc1ccccc1)C(=O)Nc1ccc(Cl)cc1C(=O)O (centres undefined) | inactive | inactive
O=C(Nc1cccc(-c2nn3c(=O)cc(N4CCNCC4)nc3s2)c1)C1CCNCC1 | inactive | inactive
N#Cc1cccc(-c2ccc(NC(=O)c3cccs3)cn2)c1 | inactive | inactive
N#Cc1ccc(S(=O)(=O)N2CCN(S(=O)(=O)c3ccc4c(c3)OCCO4)CC2)cc1 | inactive | inactive
CCC1CCC2(C1)N=C(Nc1nc3ccccc3o1)NC1=C2C(=O)CCC1 (centres undefined) | inactive | inactive
COC(=O)C1=CO[C@@H](O[C@@H]2O[C@H](CO)[C@@H](O)[C@H](O)[C@H]2O)[C@H]2[C@@H]1CC(OC)O[C@@H]2C (some centres undefined) | inactive | inactive
CCOC(=O)C1CCC(C(=O)Nc2ccc([S+](=O)([O-])Nc3nccs3)cc2)CC1 (centres undefined) | inactive | inactive
Fc1cc(Nc2nc(-c3ccncc3)nc3ccccc23)ccc1C(F)(F)F | inactive | inactive
C=C1C(=O)OC2C1CCC1(C)C(O)CCC(=C)C21 (centres undefined) | inactive | inactive
CCOC(=O)CCC(=O)Nc1ncnc2c1C(c1ccccc1)c1c(ccc3ccccc13)O2 (centres undefined) | inactive | inactive
CCOc1ccc(COc2ccc(-c3nc4ccccc4[nH]3)cc2)cc1 | inactive | inactive
Cn1ccc2cc(S(=O)(=O)N3CCN(S(=O)(=O)c4c(F)cccc4F)CC3)ccc21 | inactive | inactive
Cc1ccc(S(=O)(=O)Nc2ccccc2C(=O)Nc2nc(-c3ccccc3)co2)cc1 | inactive | inactive
CCCn1c(-c2ccc(F)cc2)nc2c(NCC3CCN(C)CC3)nc(C)nc21 | inactive | inactive
C=C1C(=O)OC2/C=C(\COC(C)=O)CC/C=C(\C=O)CC(OC(=O)C(C)CC)C12 (centres undefined) | inactive | inactive
O=C(Nc1ccc(Cl)c(S(=O)(=O)N2CCOCC2)c1)c1ccc(S(=O)(=O)N2CCCCC2)cc1 | inactive | inactive
COc1ccc(-c2nnc3n2N=C(c2ccccc2OC)CS3)cc1OC | inactive | inactive
O=C(O)c1ccc2c(c1)C(=O)N([C@H](Cc1ccc3ccccc3c1)C(=O)O)C2=O | inactive | inactive
O=S(=O)(c1cccc(Cl)c1)N1CCN(S(=O)(=O)c2ccc3c(c2)OCCO3)CC1 | inactive | inactive
O=S(=O)(Nc1ccc(C2CCNCC2)cc1)c1ccc(NCc2cccc(Cl)c2O)cc1 | inactive | inactive
